Source: ChEMBL document CHEMBL1961873, “Compounds: GSK PKIS; Assays: Nanosyn kinase panel” (2012)

What was measured:
[1] = target: Fibroblast growth factor receptor 4 (Homo sapiens) (UniProt P22455); details: at 1 µM;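 note: reported figure is the averaged percent inhibition of FGFR4, from the GSK PKIS kinase screening panel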
[2] = target: Tyrosine-protein kinase Fgr (Homo sapiens) (UniProt P09769); details: at 0.1 µM
[3] = target: Tyrosine-protein kinase Fgr (Homo sapiens) (UniProt P09769); details: at 1 µM
[4] = target: Vascular endothelial growth factor receptor 1 (Homo sapiens) (UniProt P17948); details: at 0.1 µM
[5] = target: Vascular endothelial growth factor receptor 1 (Homo sapiens) (UniProt P17948); details: at 1 µM
[6] = target: Receptor-type tyrosine-protein kinase FLT3 (Homo sapiens) (UniProt P36888); details: at 0.1 µM
[7] = target: Receptor-type tyrosine-protein kinase FLT3 (Homo sapiens) (UniProt P36888); details: at 1 µM
[8] = test system: T1, Receptor-type tyrosine-protein kinase FLT3 (Homo sapiens), P36888 [D835Y]; details: at 0.1 µM
T1 sequence (whole entry): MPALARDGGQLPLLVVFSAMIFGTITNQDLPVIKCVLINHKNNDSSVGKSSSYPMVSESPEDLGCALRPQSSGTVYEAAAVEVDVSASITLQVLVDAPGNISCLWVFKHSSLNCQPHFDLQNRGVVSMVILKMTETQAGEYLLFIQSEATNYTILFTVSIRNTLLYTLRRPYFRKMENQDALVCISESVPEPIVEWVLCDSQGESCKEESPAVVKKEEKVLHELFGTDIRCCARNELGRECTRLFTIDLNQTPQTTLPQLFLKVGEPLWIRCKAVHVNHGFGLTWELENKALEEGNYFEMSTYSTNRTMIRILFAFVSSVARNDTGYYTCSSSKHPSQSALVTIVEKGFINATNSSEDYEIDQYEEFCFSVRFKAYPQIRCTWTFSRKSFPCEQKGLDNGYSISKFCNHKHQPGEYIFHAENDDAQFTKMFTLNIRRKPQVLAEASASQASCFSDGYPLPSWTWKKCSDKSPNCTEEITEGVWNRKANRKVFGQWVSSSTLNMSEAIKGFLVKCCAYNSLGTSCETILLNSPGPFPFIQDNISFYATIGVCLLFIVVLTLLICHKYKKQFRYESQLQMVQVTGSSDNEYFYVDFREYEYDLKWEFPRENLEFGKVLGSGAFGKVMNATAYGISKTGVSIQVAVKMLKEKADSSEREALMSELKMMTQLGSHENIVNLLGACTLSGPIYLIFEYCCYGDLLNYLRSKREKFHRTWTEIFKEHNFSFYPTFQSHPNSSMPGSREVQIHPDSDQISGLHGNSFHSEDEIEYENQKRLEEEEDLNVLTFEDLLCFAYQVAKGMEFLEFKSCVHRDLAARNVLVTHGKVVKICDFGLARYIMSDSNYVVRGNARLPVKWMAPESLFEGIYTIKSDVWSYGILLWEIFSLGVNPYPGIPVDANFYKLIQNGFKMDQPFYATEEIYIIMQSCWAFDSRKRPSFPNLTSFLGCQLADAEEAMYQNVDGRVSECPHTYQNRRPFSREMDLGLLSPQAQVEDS

[9] = target: Non-receptor tyrosine-protein kinase TYK2 (Homo sapiens) (UniProt P29597); details: at 1 µM;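 note: values are mean percent inhibition of TYK2 kinase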
[10] = target: T2, Tyrosine-protein kinase receptor TYRO3 (Homo sapiens) (UniProt Q06418); details: at 0.1 µM;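 note: reported percentages are averaged inhibition values of TYRO3 kinase activity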
T2 sequence (whole entry): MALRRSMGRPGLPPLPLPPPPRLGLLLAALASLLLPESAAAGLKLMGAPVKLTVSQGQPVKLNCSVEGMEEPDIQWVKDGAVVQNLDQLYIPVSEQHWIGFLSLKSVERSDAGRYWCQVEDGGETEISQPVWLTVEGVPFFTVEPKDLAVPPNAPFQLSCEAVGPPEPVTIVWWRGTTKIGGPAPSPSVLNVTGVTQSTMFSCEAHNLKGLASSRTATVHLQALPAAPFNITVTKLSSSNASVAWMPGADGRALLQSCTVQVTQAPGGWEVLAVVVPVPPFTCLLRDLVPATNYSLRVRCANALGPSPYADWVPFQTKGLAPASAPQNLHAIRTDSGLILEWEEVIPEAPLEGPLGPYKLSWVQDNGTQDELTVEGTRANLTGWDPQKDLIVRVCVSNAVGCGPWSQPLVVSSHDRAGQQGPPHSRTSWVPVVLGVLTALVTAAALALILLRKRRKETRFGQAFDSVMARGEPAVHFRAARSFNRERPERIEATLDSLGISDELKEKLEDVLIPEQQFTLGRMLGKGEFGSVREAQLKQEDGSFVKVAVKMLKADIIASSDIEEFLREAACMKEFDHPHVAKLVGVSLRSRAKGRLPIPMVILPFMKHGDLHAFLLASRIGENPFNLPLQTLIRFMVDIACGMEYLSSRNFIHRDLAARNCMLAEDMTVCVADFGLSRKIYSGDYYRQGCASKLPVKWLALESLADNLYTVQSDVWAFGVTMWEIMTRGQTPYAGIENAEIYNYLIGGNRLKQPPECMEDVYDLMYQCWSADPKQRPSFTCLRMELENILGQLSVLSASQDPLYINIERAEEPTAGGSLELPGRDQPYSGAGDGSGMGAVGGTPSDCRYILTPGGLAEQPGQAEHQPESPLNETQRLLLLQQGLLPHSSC

Sequence of Fibroblast growth factor receptor 4 (Homo sapiens) (P22455 22-802 limits assumed): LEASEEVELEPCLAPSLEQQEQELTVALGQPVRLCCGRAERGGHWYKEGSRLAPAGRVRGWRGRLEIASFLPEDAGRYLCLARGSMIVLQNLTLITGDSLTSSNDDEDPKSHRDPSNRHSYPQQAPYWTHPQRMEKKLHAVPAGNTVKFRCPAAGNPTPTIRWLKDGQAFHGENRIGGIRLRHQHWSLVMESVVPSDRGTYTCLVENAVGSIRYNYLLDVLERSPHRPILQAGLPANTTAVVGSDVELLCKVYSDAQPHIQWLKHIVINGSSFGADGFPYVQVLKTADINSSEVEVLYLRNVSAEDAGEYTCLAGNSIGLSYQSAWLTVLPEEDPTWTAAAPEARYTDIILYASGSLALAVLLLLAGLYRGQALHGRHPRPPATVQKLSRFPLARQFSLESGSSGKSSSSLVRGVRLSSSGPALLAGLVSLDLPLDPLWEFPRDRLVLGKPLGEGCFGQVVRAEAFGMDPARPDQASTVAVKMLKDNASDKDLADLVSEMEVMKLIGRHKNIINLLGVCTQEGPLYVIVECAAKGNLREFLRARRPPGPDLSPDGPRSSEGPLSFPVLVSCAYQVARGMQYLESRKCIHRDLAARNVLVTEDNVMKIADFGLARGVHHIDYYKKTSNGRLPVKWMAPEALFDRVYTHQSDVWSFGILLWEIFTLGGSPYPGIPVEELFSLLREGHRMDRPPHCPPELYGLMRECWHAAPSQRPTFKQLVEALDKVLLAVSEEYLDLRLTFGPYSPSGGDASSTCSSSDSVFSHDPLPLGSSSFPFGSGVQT
Sequence of Non-receptor tyrosine-protein kinase TYK2 (Homo sapiens) (P29597 whole entry): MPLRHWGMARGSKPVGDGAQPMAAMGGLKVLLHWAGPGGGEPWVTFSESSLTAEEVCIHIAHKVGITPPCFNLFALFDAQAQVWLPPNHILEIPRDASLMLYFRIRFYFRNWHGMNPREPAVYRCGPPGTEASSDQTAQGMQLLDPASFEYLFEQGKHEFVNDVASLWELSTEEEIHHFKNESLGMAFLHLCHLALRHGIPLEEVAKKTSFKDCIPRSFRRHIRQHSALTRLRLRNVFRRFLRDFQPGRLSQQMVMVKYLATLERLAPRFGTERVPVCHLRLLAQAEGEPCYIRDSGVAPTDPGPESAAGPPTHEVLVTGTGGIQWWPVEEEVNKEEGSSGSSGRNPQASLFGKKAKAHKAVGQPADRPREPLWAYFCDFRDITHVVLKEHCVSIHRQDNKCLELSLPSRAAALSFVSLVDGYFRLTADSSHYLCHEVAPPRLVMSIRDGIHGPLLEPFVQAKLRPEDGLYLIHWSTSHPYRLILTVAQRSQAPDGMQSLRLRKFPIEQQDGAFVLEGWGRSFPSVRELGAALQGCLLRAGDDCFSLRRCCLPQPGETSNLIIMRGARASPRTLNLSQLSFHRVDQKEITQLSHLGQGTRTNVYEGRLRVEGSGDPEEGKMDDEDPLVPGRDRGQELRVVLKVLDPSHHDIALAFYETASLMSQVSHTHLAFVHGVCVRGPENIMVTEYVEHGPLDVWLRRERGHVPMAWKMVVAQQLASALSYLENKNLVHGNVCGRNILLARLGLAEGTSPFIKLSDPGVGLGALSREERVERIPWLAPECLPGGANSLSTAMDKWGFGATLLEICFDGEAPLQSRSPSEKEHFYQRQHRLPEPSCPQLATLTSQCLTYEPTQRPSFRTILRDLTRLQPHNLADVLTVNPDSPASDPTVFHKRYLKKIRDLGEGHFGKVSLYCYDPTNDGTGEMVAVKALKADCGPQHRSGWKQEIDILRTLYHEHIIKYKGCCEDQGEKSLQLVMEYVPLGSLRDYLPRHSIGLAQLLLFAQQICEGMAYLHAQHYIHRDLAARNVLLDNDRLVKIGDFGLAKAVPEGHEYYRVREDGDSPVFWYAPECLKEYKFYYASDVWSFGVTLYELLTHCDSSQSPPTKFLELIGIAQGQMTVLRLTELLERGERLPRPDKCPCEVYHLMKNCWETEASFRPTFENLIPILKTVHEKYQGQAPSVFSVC
Sequence of Vascular endothelial growth factor receptor 1 (Homo sapiens) (P17948 whole entry): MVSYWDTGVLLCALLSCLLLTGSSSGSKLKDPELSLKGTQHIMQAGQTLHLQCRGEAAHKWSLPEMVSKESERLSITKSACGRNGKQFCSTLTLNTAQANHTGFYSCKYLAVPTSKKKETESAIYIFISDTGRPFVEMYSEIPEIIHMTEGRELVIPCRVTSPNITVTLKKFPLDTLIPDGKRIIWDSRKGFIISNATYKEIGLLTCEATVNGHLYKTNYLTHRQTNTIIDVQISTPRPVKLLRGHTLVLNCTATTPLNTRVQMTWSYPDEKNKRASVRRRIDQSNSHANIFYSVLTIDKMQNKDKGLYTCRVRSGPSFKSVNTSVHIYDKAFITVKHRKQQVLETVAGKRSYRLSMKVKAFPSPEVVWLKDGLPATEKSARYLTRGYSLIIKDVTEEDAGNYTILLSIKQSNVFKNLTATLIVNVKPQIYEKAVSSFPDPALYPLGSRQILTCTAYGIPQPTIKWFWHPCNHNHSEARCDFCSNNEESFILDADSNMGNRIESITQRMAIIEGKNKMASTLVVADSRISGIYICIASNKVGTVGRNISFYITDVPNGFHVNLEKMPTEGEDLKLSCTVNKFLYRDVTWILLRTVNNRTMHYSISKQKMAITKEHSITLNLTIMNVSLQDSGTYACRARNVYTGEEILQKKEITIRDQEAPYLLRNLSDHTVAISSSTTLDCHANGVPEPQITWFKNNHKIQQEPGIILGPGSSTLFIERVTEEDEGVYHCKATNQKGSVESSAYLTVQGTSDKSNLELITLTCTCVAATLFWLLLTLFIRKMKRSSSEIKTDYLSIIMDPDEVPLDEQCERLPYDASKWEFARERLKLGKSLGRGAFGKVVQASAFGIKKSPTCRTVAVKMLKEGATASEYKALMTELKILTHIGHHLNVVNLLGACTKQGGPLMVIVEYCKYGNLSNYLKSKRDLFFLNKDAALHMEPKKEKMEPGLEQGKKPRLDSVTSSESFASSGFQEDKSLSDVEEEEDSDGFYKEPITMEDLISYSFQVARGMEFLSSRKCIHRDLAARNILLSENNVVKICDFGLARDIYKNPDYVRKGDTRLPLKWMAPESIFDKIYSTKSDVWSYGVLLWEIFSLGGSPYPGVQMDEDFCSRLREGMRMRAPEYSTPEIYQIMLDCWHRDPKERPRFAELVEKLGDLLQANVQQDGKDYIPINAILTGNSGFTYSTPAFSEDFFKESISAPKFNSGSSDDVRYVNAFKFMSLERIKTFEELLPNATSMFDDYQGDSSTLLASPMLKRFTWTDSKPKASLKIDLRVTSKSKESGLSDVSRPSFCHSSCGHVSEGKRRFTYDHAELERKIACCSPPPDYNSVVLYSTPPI
Sequence of Tyrosine-protein kinase Fgr (Homo sapiens) (P09769 2-529 limits assumed): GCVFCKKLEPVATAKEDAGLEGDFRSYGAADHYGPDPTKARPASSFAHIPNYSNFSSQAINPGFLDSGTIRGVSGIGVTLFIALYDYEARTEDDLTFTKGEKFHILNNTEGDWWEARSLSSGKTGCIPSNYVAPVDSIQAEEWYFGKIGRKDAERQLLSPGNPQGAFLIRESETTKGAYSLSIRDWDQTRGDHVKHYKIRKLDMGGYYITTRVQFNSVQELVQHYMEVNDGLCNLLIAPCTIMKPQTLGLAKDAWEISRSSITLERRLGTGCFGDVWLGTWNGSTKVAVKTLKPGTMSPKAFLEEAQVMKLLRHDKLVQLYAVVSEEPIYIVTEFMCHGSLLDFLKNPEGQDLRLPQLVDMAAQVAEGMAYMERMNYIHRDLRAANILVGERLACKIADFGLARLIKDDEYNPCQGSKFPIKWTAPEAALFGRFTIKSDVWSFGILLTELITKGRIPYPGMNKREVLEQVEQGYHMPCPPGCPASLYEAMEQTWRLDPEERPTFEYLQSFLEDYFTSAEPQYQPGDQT

SMILES	inhibition [1]	inhibition [2]	inhibition [3]	inhibition [4]	inhibition [5]	inhibition [6]	inhibition [7]	inhibition [8]	inhibition [9]	inhibition [10]
C[C@@H](Oc1cc(-n2cnc3ccc(OCC4CCN(C)CC4)cc32)sc1C(N)=O)c1ccccc1C(F)(F)F	-0.61%	2.16%	13.4%	-0.83%	-0.16%	1.99%	11%	3.19%	3.05%	-0.92%
FC(F)(F)c1ccc(-c2nn3ncccc3c2-c2ccnc(Nc3ccc4c(c3)OCCO4)n2)cc1	11.7%	25.6%	61.1%	1.91%	4.89%	1.7%	0.28%	4.42%	5.73%	1.27%
O=C1Nc2ccccc2/C1=C/Nc1ccc2[nH]c(=O)[nH]c2c1	11.4%	11.3%	26.5%	11%	30.1%	26.6%	74%	17.5%	18.7%	5.57%
Cc1ccc(Nc2ccnc(Nc3cccc(C(N)=O)c3)n2)cc1O	3.08%	52.6%	72.8%	69.9%	97.8%	18.8%	64.5%	30.1%	16.9%	13.1%
Cc1ccc(O)cc1Nc1ccnc2ccc(S(C)(=O)=O)cc12	9.15%	76.2%	81.8%	22.2%	72.6%	2.73%	4.94%	-0.25%	9.66%	4.42%
CN(C)c1cc2c(Nc3ccc4c(cnn4Cc4ccccc4)c3)ncnc2cn1	7.89%	9.23%	33.2%	1.1%	1.36%	1.97%	1.77%	0.4%	-5.95%	0.23%
CN(C)C(=O)O[C@@H]1CN[C@@H](C#Cc2cc3ncnc(Nc4ccc(OCc5cccc(F)c5)c(Cl)c4)c3s2)C1	0.26%	4.03%	8.75%	-0.77%	1.01%	-1.89%	-0.37%	-2.1%	0.28%	-0.78%
CS(=O)(=O)CCNCc1nc(-c2ccc3ncnc(Nc4ccc(OCc5cccc(C(F)(F)F)c5)cc4)c3c2)cs1	0.59%	2.47%	4.41%	-0.29%	-0.5%	7.87%	32.1%	2.62%	-0.77%	0.47%
N#Cc1cccc(Nc2nccc(-c3cnn4ncccc34)n2)c1	5.22%	11.1%	41.7%	8.37%	28.3%	18.5%	68%	7.57%	11%	7.97%
COc1cc2ncnc(Nc3ccc4c(cnn4Cc4ccccc4)c3)c2cc1OC	-0.35%	18.4%	44.2%	0.61%	3.06%	4.33%	5.83%	-2.99%	-3.38%	1.85%
COc1cc(Nc2nccc(-c3cnn4ncccc34)n2)cc(OC)c1	0.03%	6.85%	36.9%	10.4%	30.9%	59.6%	90.8%	27%	31.8%	1.77%
CN(C)CCCn1c(-c2nonc2N)nc2cnccc21	1.11%	1.37%	2.22%	1.09%	2.77%	2.53%	1.85%	-5.34%	-2.04%	1.74%
CN(C)C(=O)O[C@H]1CN[C@H](C#Cc2cc3ncnc(Nc4ccc(OCc5cccc(F)c5)c(Cl)c4)c3s2)C1	1.39%	1.56%	4.75%	1.8%	2.23%	-0.55%	0.66%	3.22%	-2.89%	2.23%
Cc1cc(-c2ccccn2)cc(C)c1/C=C/c1cncc(-c2nn[nH]n2)c1	-0.54%	2.37%	18.2%	-0.29%	1.74%	5.83%	3.4%	-7.99%	-2.42%	0.01%
Cc1cc(Cl)cc2c1NC(=O)C2=NNc1ccc(S(N)(=O)=O)cc1	2.64%	4.99%	2.96%	0.01%	-0.12%	2.63%	1.85%	-2.63%	0.66%	1.11%
CCOc1nccc2c1nc(-c1nonc1N)n2CC	4.2%	6.66%	5.06%	2.14%	2.02%	0.14%	1.3%	-2.2%	1.21%	3.25%
COc1ccc(-c2nn3ncccc3c2-c2ccnc(Nc3cccc(C(F)(F)F)c3)n2)cc1	0.55%	10.2%	42.1%	4.29%	10.2%	1.01%	1.12%	-4.47%	-0.27%	1.68%
